PubChem BioAssay (EPA / NIEHS)
“And” between values parts separate entries of the source, which are not always exact repeats. Equal entries are not always repeated. Where a structure was tested more than once in an assay, its records may differ in their call. The source made the active and inactive calls. The calls were made as follows: active = hit-call score of the fitted dose curve at least 0.9, where 1 is the maximum; inactive = score below 0.9.

Read-out: CYP3A5 (gene 1577)
Assay: LTEA_HepaRG_CYP3A5: Life Technologies and Expression Analysis (LTEA) Assay for CYP3A5 using HepaRG (AID 2283493)
Details: mRNA level, 48 h; actives raise or lower the signal
Method in brief: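 Differentiated HepaRG cells in serum-free induction medium were dosed 48 h with test chemicals (8-point half-log series, top 100 uM, 0.5% DMSO, duplicate). CYP3A5 mRNA measured by qRT-PCR, normalized to ACTB, GAPDH, POLR2A; bidirectional fit versus DMSO.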

SMILES | AC50 | outcome
N#Cc1cc(Br)c(O)c(Br)c1 | 9.58 µM (active) | 
CCOC(=O)C(Cl)Cc1cc(-n2nc(C)n(C(F)F)c2=O)c(F)cc1Cl (stereo unspecified) |  | inactive
CC(C)Oc1cc(-n2nc(C(C)(C)C)oc2=O)c(Cl)cc1Cl |  | inactive
COc1nc(NC(C)C)nc(NC(C)C)n1 |  | inactive
C=CCC1=C(C)C(OC(=O)C2C(C=C(C)C)C2(C)C)CC1=O (stereo unspecified) |  | inactive
CCc1nn(C)c(C(=O)NCc2ccc(C(C)(C)C)cc2)c1Cl | 88.9 µM (active) | 
COc1cnc(OC)n2nc(NS(=O)(=O)c3c(OCC(F)F)cccc3C(F)(F)F)nc12 |  | inactive
CCOC(=O)CC(SP(=S)(OC)OC)C(=O)OCC (stereo unspecified) |  | inactive
Cc1cc(Cl)ccc1OCC(=O)O |  | inactive
COP(=S)(OC)Oc1nc(Cl)c(Cl)cc1Cl |  | inactive
CO/C=C(/C(=O)OC)c1ccccc1Oc1cc(Oc2ccccc2C#N)ncn1 | 62.6 µM (active) and 35.6 µM (active) | inactive
CNC(=O)ON=CC(C)(C)SC |  | inactive
CC(Oc1ccc(Cl)cc1Cl)C(=O)O (stereo unspecified) |  | inactive
CCCCNC(=O)OCC#CI |  | inactive
COC(=O)c1ccccc1C(=O)OC |  | inactive
CN(C)C(=S)SSC(=S)N(C)C |  | inactive
CCCCC(CC)COC(=O)c1ccccc1C(=O)OCC(CC)CCCC (stereo unspecified) |  | inactive
C=CCC1=C(C)[C@@H](OC(=O)[C@@H]2[C@@H](C=C(C)C)C2(C)C)CC1=O |  | inactive
CON(C)C(=O)Nc1ccc(Cl)c(Cl)c1 |  | inactive
C#CCOS(=O)OC1CCCCC1Oc1ccc(C(C)(C)C)cc1 (stereo unspecified) | 30.1 µM (active) | 
CS/C(C)=N/OC(=O)N(C)SN(C)C(=O)O/N=C(\C)SC |  | inactive
CCCN(CCC)c1c([N+](=O)[O-])cc(S(N)(=O)=O)cc1[N+](=O)[O-] | 93.8 µM (active) and 50 µM (active) | inactive
COC(=O)C(C)Oc1ccc(Oc2ccc(Cl)cc2Cl)cc1 (stereo unspecified) |  | inactive
O=C(O)c1nc(Cl)ccc1Cl |  | inactive

Read-out: Fatty Acid-Binding Protein 1 (FABP1), FABP1 (gene 2168)
Assay: LTEA_HepaRG_FABP1: Life Technologies and Expression Analysis (LTEA) Assay for Fatty Acid-Binding Protein 1 (FABP1) using HepaRG (AID 2283494)
Details: mRNA level, 48 h; actives raise or lower the signal
Method in brief: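 Differentiated human HepaRG cells were exposed in duplicate for 48 h in serum-free induction medium to 8-point half-log concentration series topping at 100 uM in 0.5% DMSO. FABP1 mRNA measured by TaqMan qRT-PCR, normalized to ACTB/GAPDH/POLR2A; bidirectional fit versus DMSO.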

SMILES | AC50 | outcome
N#Cc1cc(Br)c(O)c(Br)c1 | 13 µM (active) | 
CCOC(=O)C(Cl)Cc1cc(-n2nc(C)n(C(F)F)c2=O)c(F)cc1Cl (stereo unspecified) |  | inactive
CC(C)Oc1cc(-n2nc(C(C)(C)C)oc2=O)c(Cl)cc1Cl | 19.4 µM (active) | 
COc1nc(NC(C)C)nc(NC(C)C)n1 | 23.1 µM (active) | 
C=CCC1=C(C)C(OC(=O)C2C(C=C(C)C)C2(C)C)CC1=O (stereo unspecified) | 50 µM (active) and 44.6 µM (active) | 
CCc1nn(C)c(C(=O)NCc2ccc(C(C)(C)C)cc2)c1Cl | 5 µM (active) | 
COc1cnc(OC)n2nc(NS(=O)(=O)c3c(OCC(F)F)cccc3C(F)(F)F)nc12 |  | inactive
CCOC(=O)CC(SP(=S)(OC)OC)C(=O)OCC (stereo unspecified) |  | inactive
Cc1cc(Cl)ccc1OCC(=O)O |  | inactive
COP(=S)(OC)Oc1nc(Cl)c(Cl)cc1Cl |  | inactive
CO/C=C(/C(=O)OC)c1ccccc1Oc1cc(Oc2ccccc2C#N)ncn1 | 82.4 µM (active) and 75.6 µM (active) and 73.2 µM (active) | 
CNC(=O)ON=CC(C)(C)SC |  | inactive
CC(Oc1ccc(Cl)cc1Cl)C(=O)O (stereo unspecified) | 50 µM (active) | 
CCCCNC(=O)OCC#CI | 50 µM (active) | 
COC(=O)c1ccccc1C(=O)OC |  | inactive
CN(C)C(=S)SSC(=S)N(C)C |  | inactive
CCCCC(CC)COC(=O)c1ccccc1C(=O)OCC(CC)CCCC (stereo unspecified) |  | inactive
C=CCC1=C(C)[C@@H](OC(=O)[C@@H]2[C@@H](C=C(C)C)C2(C)C)CC1=O | 50 µM (active) | 
CON(C)C(=O)Nc1ccc(Cl)c(Cl)c1 | 37.6 µM (active) | 
C#CCOS(=O)OC1CCCCC1Oc1ccc(C(C)(C)C)cc1 (stereo unspecified) | 18.7 µM (active) | 
CS/C(C)=N/OC(=O)N(C)SN(C)C(=O)O/N=C(\C)SC |  | inactive
CCCN(CCC)c1c([N+](=O)[O-])cc(S(N)(=O)=O)cc1[N+](=O)[O-] | 93.5 µM (active) and 35.6 µM (active) and 34.9 µM (active) | 
Oc1ccccc1-c1ccccc1 |  | inactive
COC(=O)C(C)Oc1ccc(Oc2ccc(Cl)cc2Cl)cc1 (stereo unspecified) |  | inactive
O=C(O)c1nc(Cl)ccc1Cl | 33.4 µM (active) | inactive

Read-out: Cytochrome P450 4A22 (Homo sapiens) (UniProt Q5TCH4)
Assay: LTEA_HepaRG_CYP4A22: Life Technologies and Expression Analysis (LTEA) Assay for Cytochrome P450 4A22 (CYP4A22) using HepaRG (AID 2283495)
Details: mRNA level, 48 h; actives raise or lower the signal
Method in brief: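 Readout is CYP4A22 transcript induction or loss, quantified by qRT-PCR and normalized to ACTB, GAPDH and POLR2A. Human HepaRG cells receive test chemicals for 48 h at eight half-log concentrations from 100 uM in 0.5% DMSO.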

SMILES | AC50 | outcome
N#Cc1cc(Br)c(O)c(Br)c1 | 25 µM (active) | 
CCOC(=O)C(Cl)Cc1cc(-n2nc(C)n(C(F)F)c2=O)c(F)cc1Cl (stereo unspecified) |  | inactive
CC(C)Oc1cc(-n2nc(C(C)(C)C)oc2=O)c(Cl)cc1Cl | 50 µM (active) | 
COc1nc(NC(C)C)nc(NC(C)C)n1 |  | inactive
C=CCC1=C(C)C(OC(=O)C2C(C=C(C)C)C2(C)C)CC1=O (stereo unspecified) | 84.3 µM (active) and 94.1 µM (active) and 90.4 µM (active) | 
CCc1nn(C)c(C(=O)NCc2ccc(C(C)(C)C)cc2)c1Cl | 0.677 µM (active) | 
COc1cnc(OC)n2nc(NS(=O)(=O)c3c(OCC(F)F)cccc3C(F)(F)F)nc12 | 9.46 µM (active) | 
CCOC(=O)CC(SP(=S)(OC)OC)C(=O)OCC (stereo unspecified) |  | inactive
Cc1cc(Cl)ccc1OCC(=O)O |  | inactive
COP(=S)(OC)Oc1nc(Cl)c(Cl)cc1Cl |  | inactive
CO/C=C(/C(=O)OC)c1ccccc1Oc1cc(Oc2ccccc2C#N)ncn1 | 76.3 µM (active) and 66.9 µM (active) and 65.6 µM (active) | 
CNC(=O)ON=CC(C)(C)SC |  | inactive
CC(Oc1ccc(Cl)cc1Cl)C(=O)O (stereo unspecified) |  | inactive
CCCCNC(=O)OCC#CI |  | inactive
COC(=O)c1ccccc1C(=O)OC |  | inactive
CN(C)C(=S)SSC(=S)N(C)C |  | inactive
CCCCC(CC)COC(=O)c1ccccc1C(=O)OCC(CC)CCCC (stereo unspecified) |  | inactive
C=CCC1=C(C)[C@@H](OC(=O)[C@@H]2[C@@H](C=C(C)C)C2(C)C)CC1=O | 83.9 µM (active) | 
CON(C)C(=O)Nc1ccc(Cl)c(Cl)c1 | 84.4 µM (active) | 
C#CCOS(=O)OC1CCCCC1Oc1ccc(C(C)(C)C)cc1 (stereo unspecified) |  | inactive
CS/C(C)=N/OC(=O)N(C)SN(C)C(=O)O/N=C(\C)SC |  | inactive
Oc1ccccc1-c1ccccc1 |  | inactive
COC(=O)C(C)Oc1ccc(Oc2ccc(Cl)cc2Cl)cc1 (stereo unspecified) | 12.7 µM (active) | 
O=C(O)c1nc(Cl)ccc1Cl |  | inactive
